Assay [1] in a line: Primary qHTS for inhibitors of nuclear receptor binding SET domain protein 2 (NSD2) in an isogenic RCH-ACV NSD2 p.E1099K mutant (9B) (AID 1645876). On the technique in general: In qHTS, concentration-response curves come from the screen itself.
Assay [2] in a line: Primary qHTS for inhibitors of nuclear receptor binding SET domain protein 2 (NSD2) in an RCH-ACV wild type WT cells (2C) (AID 1645877).

The structures appear in SMILES notation. Inconclusive results are not listed. Values without a mark were called inactive. Activity calls are given as the source filed them. Calls come from the whole dose curve; as a rule, active = well fitted curve in the direction sought with a large enough effect; inconclusive = small, poorly fitted or top-dose-only effect, or another doubt; inactive = no such curve, though single readings can be large; an effect the other way counts as inactive or inconclusive.
% is set by controls: 0 for no effect and ±100 for the full control effect; potency is the fitted concentration of half-maximal effect.
Note: nearly all actives have a fitted effect of over 70% in size.

Consider `CCOc1ccc2nc(SCCN3CCOCC3)[nH]c2c1`, for which the Potency result in assay [1] and in assay [2] was “inactive” throughout.

Turning to `COC(=O)CCC(=O)OC[C@]1(C)CCC[C@@]2(C)C3CC[C@]4(C)C=CC3(CCC12)C4` (stereo partly specified), the Potency entry in assay [1] and in assay [2] was “inactive” each time.

For the compound `CCCCC1CCN(CCCC(=O)c2ccccc2C)CC1`, the Potency is 20500 nM (active) in assay [1] and 16300 nM (active) in assay [2].

Consider `CC1CC2OC3(OC2C(C)(C)O)C1C1(C)CCC24CC25CCC(O[C@@H]2OC[C@@H](O)[C@H](O)[C@H]2O)C(C)(C)C5CC=C4C1(C)C3O` (stereo partly specified), for which the Potency result in assay [1] and in assay [2] was “inactive” throughout.

As to `CC(=O)O[C@@H]1[C@@H](O)[C@H](C)O[C@@H](O[C@H]2[C@@H]3C=CO[C@@H](O[C@@H]4O[C@H](CO)[C@@H](O)[C@H](O)[C@H]4O)[C@@H]3[C@@]3(CO)O[C@@H]23)[C@@H]1OC(=O)/C=C/c1ccccc1`, the Potency entry in assay [1] and in assay [2] was “inactive” throughout.

As for `CC(=O)c1ccc2c(c1)C(O)C(C(C)(C)O)O2` (stereo unspecified), the Potency result in assay [1] and in assay [2] was “inactive” throughout.

For `COc1cc(C2Oc3c(OC)cc(CCCO)cc3C2CO)ccc1O[C@H]1O[C@H](C)[C@@H](O)[C@H](O)[C@@H]1O` (stereo partly specified), the Potency entry in assay [1] and in assay [2] was “inactive” in each case.

In the case of `CC(C)[C@H]1CC[C@@]2(O)COC(=O)[C@H]2[C@@H]1/C=C(\CO)C(=O)O`, the Potency entry in assay [1] and in assay [2] was “inactive” throughout.

As to `CC(=O)O[C@@H]1C[C@H](O)[C@@]23CO[C@H](O)[C@]1(C)C2C[C@@H](O)[C@]1(C)C3C(=O)[C@H](OC(C)=O)[C@@]2(C)[C@H](c3ccoc3)C[C@H]3O[C@]321` (stereo partly specified), the Potency in assay [1] was 34.2 nM (active); in assay [2], 21.6 nM (active).

Turning to `CC12CCC(=O)C=C1C(O)CC1C2C(O)CC2(C)C1CC[C@]2(O)C(=O)CO` (stereo partly specified), in assay [1], the outcome is “inactive [at 9.23 µM]”. Also, the activity change, negative = cell killing in assay [2] is -15% [at 9.23 µM].

As to `OC[C@H]1O[C@@H](OCCc2ccccc2)[C@H](O[C@@H]2OC[C@](O)(CO)[C@H]2O)[C@@H](O)[C@@H]1O`, the Potency entry in assay [1] and in assay [2] was “inactive” in each case.

On to `O=C1CCC=CC1(O)C(=O)OCc1ccccc1O[C@@H]1O[C@H](CO)[C@@H](O)[C@H](O)[C@H]1O` (stereo partly specified), for which the Potency in assay [1] is 12600 nM (active); in assay [2] it was 5020 nM (active).

In the case of `CC1(C)C2CC(OC3OC(COC4OCC(O)(CO)C4O)C(O)C(O)C3O)C1(C)CC2O` (stereo unspecified), the Potency entry in assay [1] and in assay [2] was “inactive” each time.

As for `COCC1OC(OC(C)(C)C2CCC3(C)C=C(C4CCC5C4(C)CC(O)C4OC(C(C)(C)OC6OC(CO)C(O)C(O)C6NC(C)=O)CCC45C)CCC3O2)C(NC(C)=O)C(O)C1O` (stereo unspecified), the activity change, negative = viability loss in assay [1] was 1.46% [at 9.23 µM]. In addition, the outcome in assay [2] was “inactive [at 9.23 µM]”.

In the case of `CC/C=C\CCO[C@@H]1O[C@H](CO[C@@H]2OC[C@H](O)[C@H](O)[C@H]2O)[C@@H](O)[C@H](O)[C@H]1O`, the Potency entry in assay [1] and in assay [2] was “inactive” in each case.

For `C=CC(C)(O)C(O)CC1C(C)(O)C(O)C(O)C2C(C)(C)CCCC21C` (stereo unspecified), the Potency entry in assay [1] and in assay [2] was “inactive” each time.

Turning to `C=C1C[C@]23C[C@H]1CC[C@H]2[C@@]1(C)CCC[C@@]2(C)C(=O)O[C@@H]([C@@H]3O)[C@@H]12`, the Potency entry in assay [1] and in assay [2] was “inactive” throughout.

As to `C#CC[C@H](c1nc2cc(Cl)ccc2c(=O)n1Nc1ccccc1)N(CCCN)C(=O)c1cccc(Cl)c1F`, the Potency was 372 nM (active) in assay [1] and 332 nM (active) in assay [2].

As to `O=C1NC(Cc2c[nH]c3ccccc23)C(=O)NC1Cc1cnc[nH]1` (stereo unspecified), the Potency entry in assay [1] and in assay [2] was “inactive” in each case.

In the case of `C=C1CC23CC1CCC2C12OC(=O)C(C)(CCC1O)C2C3C(=O)O` (stereo unspecified), the Potency entry in assay [1] and in assay [2] was “inactive” in each case.

As for `C/C=C/C(O)C1OC(=O)CC1Nc1ccc(C(=O)O)cc1` (stereo unspecified), the Potency result in assay [1] and in assay [2] was “inactive” throughout.

In the case of `C=C1C(O)C[C@@H]2C(C(=O)O)=CO[C@@H](O[C@@H]3O[C@H](CO)[C@@H](O)[C@H](O)[C@H]3OC(=O)c3ccc(O)cc3)[C@H]12` (stereo partly specified), the Potency result in assay [1] and in assay [2] was “inactive” each time.

With `C[C@@H]1C[C@@H](O)[C@@]23CO[C@@H](O)[C@@H]2CCC[C@@H]3[C@@]12C[C@@H](c1ccoc1)OC2=O`, the Potency result in assay [1] and in assay [2] was “inactive” each time.

For the compound `COC(=O)C1=COC(OC2OC(CO)C(O)C(O)C2O)C2C1C=CC2(O)CO` (stereo unspecified), the Potency entry in assay [1] and in assay [2] was “inactive” throughout.

Regarding `COc1cc(O)c2c(c1)C1=C[C@H](O)[C@@H](O)C[C@]1(C)OC2=O`, the Potency result in assay [1] and in assay [2] was “inactive” throughout.

In the case of `C=CC1(C)C=C2CCC3C(C)(C)C(O[C@@H]4O[C@@H](CO)[C@H](O)[C@H]4O)CCC3(C)C2CC1O[C@@H]1O[C@H](C)[C@H](O)[C@H](O)[C@H]1O` (stereo partly specified), the Potency result in assay [1] and in assay [2] was “inactive” throughout.

With `CC1(CCOC2OC(CO)C(O)C(O)C2O)CCC23OC2(C1)C(O)CC1C(C)(C(=O)O)CCCC13C` (stereo unspecified), the Potency result in assay [1] and in assay [2] was “inactive” throughout.

Regarding `C/C(=C\CC[C@@H](C)[C@H]1CC(O)[C@@]2(C)C3CC[C@H]4C(C)(C)[C@@H](OC5OCC(O)C(O)C5OC5OC(CO)C(O)C(O)C5O)CC[C@@]45C[C@@]35CC(O)[C@]12C)C(=O)O` (stereo partly specified), the Potency result in assay [1] and in assay [2] was “inactive” each time.

(Values after PubChem BioAssay (NCATS).)
